In assay [1] the target is Catechol O-methyltransferase (Homo sapiens) (UniProt P21964). In words: Confirmatory Screen for Target Class Profiling of Small Molecule Inhibitors of Methyltransferases (AID 1745852; calls by dose curve; also: potency is read from the fitted curve at half-maximal effect; as to activity change, negative = inhibition: % is scaled to controls: 0 for no effect and ±100 for the full control effect). The following applies: MTase-Glo luminescence, SAH detection, recombinant enzyme; measured here: COMT max response; stronger effect = lower value.
For assay [2], the target named is Guanidinoacetate N-methyltransferase (Homo sapiens) (UniProt Q14353). Described as above. Particulars: MTase-Glo luminescence, SAH detection, recombinant enzyme; activity change, negative = inhibition: at 57.3 µM (top of the series) unless noted; series mostly up to 57.3 µM.
Assay [3] has as its target Nicotinamide N-methyltransferase (Homo sapiens) (UniProt P40261). The description is as above. The following applies: MTase-Glo luminescence, SAH detection, recombinant enzyme; measured here: NNMT max response; stronger effect = lower value.
Assay [4] has as its target Phenylethanolamine N-methyltransferase (Homo sapiens) (UniProt P11086). Described as above. The following applies: MTase-Glo luminescence, SAH detection, recombinant enzyme; measured here: PNMT max response; stronger effect = lower value.
The target of assay [5] is Glutathione peroxidase 1 (Homo sapiens) (UniProt P07203). In words: Primary qHTS Assay for Inhibitors of Recombinant Selenoprotein Glutathione Peroxidase 1 (GPX1) (AID 1845191). Also: nearly all actives have a fitted effect of over 65% in size. As to activity, negative = inhibition: % is scaled to controls: 0 for no effect and ±100 for the full control effect. The following applies: recombinant GPX1, GR-coupled NADPH fluorescence, 15 min; series mostly up to 48.8 µM. The essentials:
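GPX1 10 nM, GR 100 nM, GSH 1 mM, NADPH 0.5 mM, CHP 0.5 mM (final). 30-min cpd preincubation, RT. Ex340/Em450 read t=0, t=15 min.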

Assay [6] concerns the target Phospholipid hydroperoxide glutathione peroxidase GPX4 (Homo sapiens) (UniProt P36969). In words: Primary qHTS Assay for Inhibitors of Recombinant Selenoprotein Glutathione Peroxidase 4 (GPX4) (AID 1845192). Also: nearly all actives have a fitted effect of over 65% in size. Also: potency is read from the fitted curve at half-maximal effect. As to activity change, negative = inhibition: % is scaled to controls: 0 for no effect and ±100 for the full control effect. Particulars: recombinant GPX4, GR-coupled NADPH fluorescence, 15 min; series mostly up to 50 µM. The essentials: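 qHTS, GR-coupled: GPX4 200 nM + cpd 30 min RT → GSH 1 mM, NADPH 0.5 mM, GR 100 nM → CHP 0.5 mM start; fluor 340/450 at t0 and t15 min; no-enzyme wells as control.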
Background: Quantitative high-throughput screening tests each substance at several concentrations.

The target in assay [7] is Luciferin 4-monooxygenase (Photinus pyralis) (UniProt P08659). In words: Primary firefly luciferase (FLuc) qHTS assay for identification of artifact compounds. (AID 1845220). Also: nearly all actives have a fitted effect of over 60% in size. Also: potency is read from the fitted curve at half-maximal effect.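 As to activity change, negative = inhibition: plate controls were DMSO vehicle for no effect and no enzyme for full effect.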 Particulars: purified firefly luciferase, luminescence, 5 min; series mostly up to 54.1 µM. The gist of the method:
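qHTS, 15 min compound preincubation with substrate (10 uM luciferin, 10 uM ATP) at RT, then 10 nM FLuc; 5 min; luminescence; % inhibition vs no-enzyme/DMSO controls, 4-parameter Hill fit.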

Assay [8] has as its system Nanoluciferase (engineered Oplophorus gracilirostris luciferase). In words: Primary Nanoluciferase (NLuc) qHTS assay for identification of artifact compounds. (AID 1845222). The following applies: NLuc-conditioned medium, Nano-Glo luminescence, 5 min; series mostly up to 54.1 µM. The gist of the method:
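Luminescence read-out of secreted NLuc in S16 cell conditioned medium (1:55); compounds tested with 15 min RT preincubation, then Nano-Glo substrate 1:100, 5 min. % inhibition vs no-enzyme and DMSO controls, 4-parameter Hill fit.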

The nature of assay [9]: Primary redox qHTS assay for identification of artifact compounds. (AID 1845223). Also: potency is read from the fitted curve at half-maximal effect. The following applies: Amplex Red/HRP redox cycling with DTT, fluorescence; series mostly up to 53.8 µM. The gist of the method:
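Redox-cycling detection via DTT (250 uM final) oxidation coupled to Amplex Red (25 uM)/HRP (250 mU/mL) in HBSS. 15 min preincubation plus 30 min after DTT, room temperature. Ex/Em 525/598 nm; 4-parameter Hill fit against DMSO and 10 uM DA3003.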

Assay [10] in a line: Primary fluorescence-based thiol-reactive (MSTI) qHTS assay for identification of artifact compounds. (AID 1845221). Also: nearly all actives have a fitted effect of over 65% in size. Also: potency is read from the fitted curve at half-maximal effect. Particulars: MSTI thiol-reactivity probe, 1 h; series mostly up to 53.8 µM. The gist of the method:
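MSTI probe at 4 uM final in 2% DMSO/PBS pH 7.4; compounds, 1 h at room temperature in dark. Fluorescence Ex/Em 525/598 nm, normalised to Acetyl-MSTI and MSTI, fitted to 4-parameter Hill.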

Assay [11] can be described thus: NCATS anti-infectives library activity on HEK293 viability as a counter-qHTS vs the C. elegans viability qHTS (AID 1745854). Also: % is scaled to controls: 0 for no effect and ±100 for the full control effect. The following applies: HEK293 viability counter-screen; series mostly up to 41.8 µM. The essentials: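 CellTiter-Glo luminescence, read on a CCD imager, scored viability of HEK293 cells after 24 hr compound exposure at 37C. Library tested in several concentrations, 1:5 steps, up to 41.7 uM; digitonin served as control.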

Molecules are shown by their SMILES. Records with an inconclusive call do not appear. Activity calls are given as the source filed them. Unless noted, calls follow the shape of the dose curve; as a rule, active = well fitted curve in the direction sought with a large enough effect; inconclusive = small, poorly fitted or top-dose-only effect, or another doubt; inactive = no such curve, though single readings can be large; an effect the other way counts as inactive or inconclusive.

Sequence of Nicotinamide N-methyltransferase (Homo sapiens) (P40261 whole entry, looked up): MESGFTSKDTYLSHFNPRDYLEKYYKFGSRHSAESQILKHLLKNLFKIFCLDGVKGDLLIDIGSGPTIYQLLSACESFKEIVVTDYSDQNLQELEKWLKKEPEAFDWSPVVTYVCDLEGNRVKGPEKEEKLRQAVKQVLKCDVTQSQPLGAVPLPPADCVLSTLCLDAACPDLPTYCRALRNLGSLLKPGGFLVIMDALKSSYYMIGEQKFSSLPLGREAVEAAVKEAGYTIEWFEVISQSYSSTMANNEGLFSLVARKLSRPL
Sequence of Glutathione peroxidase 1 (Homo sapiens) (P07203 whole entry, looked up): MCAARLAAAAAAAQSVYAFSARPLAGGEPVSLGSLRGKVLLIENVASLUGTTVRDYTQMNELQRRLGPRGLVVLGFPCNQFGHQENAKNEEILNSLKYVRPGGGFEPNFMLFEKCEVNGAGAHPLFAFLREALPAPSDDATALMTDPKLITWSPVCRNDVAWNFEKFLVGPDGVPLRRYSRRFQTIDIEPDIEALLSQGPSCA
Sequence of Phospholipid hydroperoxide glutathione peroxidase GPX4 (Homo sapiens) (P36969 whole entry, looked up): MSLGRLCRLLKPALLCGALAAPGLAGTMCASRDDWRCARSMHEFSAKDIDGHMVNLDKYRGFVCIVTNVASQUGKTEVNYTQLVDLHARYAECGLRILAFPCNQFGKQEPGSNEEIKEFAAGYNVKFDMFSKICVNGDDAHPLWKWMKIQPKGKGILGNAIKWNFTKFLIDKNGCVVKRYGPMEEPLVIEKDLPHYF
Sequence of Catechol O-methyltransferase (Homo sapiens) (P21964 whole entry, looked up): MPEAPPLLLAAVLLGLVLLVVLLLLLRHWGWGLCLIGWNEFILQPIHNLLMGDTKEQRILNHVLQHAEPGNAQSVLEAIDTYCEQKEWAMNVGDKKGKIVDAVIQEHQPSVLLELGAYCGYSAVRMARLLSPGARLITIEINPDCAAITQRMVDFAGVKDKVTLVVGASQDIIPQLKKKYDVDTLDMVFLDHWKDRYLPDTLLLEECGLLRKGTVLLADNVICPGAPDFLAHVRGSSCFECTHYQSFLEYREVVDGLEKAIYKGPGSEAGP
Sequence of Phenylethanolamine N-methyltransferase (Homo sapiens) (P11086 whole entry, looked up): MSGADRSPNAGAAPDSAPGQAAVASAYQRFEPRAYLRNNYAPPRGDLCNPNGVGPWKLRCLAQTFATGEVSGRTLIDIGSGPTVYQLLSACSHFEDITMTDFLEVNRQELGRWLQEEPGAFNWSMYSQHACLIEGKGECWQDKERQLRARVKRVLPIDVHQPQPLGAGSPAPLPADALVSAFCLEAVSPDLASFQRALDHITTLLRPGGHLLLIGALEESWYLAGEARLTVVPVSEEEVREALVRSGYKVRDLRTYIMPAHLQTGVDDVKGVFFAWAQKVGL

Take `COc1cc2nc(N3CCN(C(=O)c4ccco4)C4CCCCC43)nc(N)c2cc1OC` (stereo not drawn): the activity was -2.31% in [1], -31.3% in [3] and 0.0711% in assay [4]. In addition, the activity change, negative = inhibition in assay [2] came to 0%. Besides, the Potency result in assay [5], in [7], in [8] and in assay [9] was “inactive” in each case. In addition, the Potency in assay [6] was 22.7 µM (active).
For the molecule `N#CSc1cc(SC#N)c(N)nc1N`, the activity in [1] is -83.2%; in [3], -72%; in assay [4], -48.1%. Besides, the Potency in assay [2] is 4.08 µM (active); in assay [9] it was 5.05 µM (active). In addition, the Potency entry in assay [5] and in assay [6] was “inactive” in each case. Moreover, in assay [7], the outcome was “inactive [at 11.6 µM]”. Besides, in [8], the activity, negative = inhibition was -17.4% [at 11.6 µM] (inactive).
With `CN(C)c1ccc(NC(=O)NS(=O)(=O)c2ccc(Cl)cc2)cc1`, the activity in assay [1] was -53.7%; in assay [3], -25%; in [4] it was -83.5%. For the same molecule, the Potency in [2] is 27.1 µM (active); in assay [10], 1.89 µM (active); in assay [9], 3.36 µM (active). For the same molecule, the Potency result in [5], in assay [6] and in [8] was “inactive” in each case.
For `C=C1C(=O)OC2CC(C)C(CCC(C)O)=CCC12` (stereo not drawn), the activity is -95.7% in [1], -3.12% in assay [3] and -3.4% in [4]. Besides, the activity change, negative = inhibition in assay [2] was -4.2%. Besides, the Potency entry in [5], in assay [6], in assay [8] and in [9] was “inactive” in each case. Moreover, in assay [7], the Potency was 6.75 µM (active).
Consider `COC(C)(C)CCn1nc(Nc2c(C)cccc2C)c2cnc(Nc3ccc(OCCN4CCCC4)c(F)c3)nc21`, for which the activity in assay [1] is -6.73%; in assay [3], -23.2%; in assay [4], -4.06%. Also, the activity change, negative = inhibition in assay [2] is 0%. In addition, the Potency entry in assay [5], in assay [6], in [7], in assay [8] and in assay [9] was “inactive” throughout.
With `CNCCC(c1cccs1)c1ccc(O)c2ccccc12` (stereo not drawn), the values for the activity in [1], in assay [3] and in [4] were -4.76%, -7.38% and -1.78%, respectively. Besides, the activity change, negative = inhibition in assay [2] is 2.71%. Further, the Potency result in [5], in assay [6], in assay [7] and in assay [8] was “inactive” throughout.
In the case of `Cc1cc(NC(=O)NCCN2CCC(O)(Cc3ccccc3)CC2)c2ccccc2n1`, the activity in assay [1] is -2.12%; in assay [3] it was 2.4%; in [4], 0.991%. The activity change, negative = inhibition in [2] was 0%. Moreover, the Potency result in assay [5], in [6], in assay [7], in assay [10], in assay [8] and in [9] was “inactive” each time.
In the case of `N#Cc1cnc2c(Cl)cc(NCc3cn(CCN4CCCCCC4)nn3)cc2c1Nc1ccc(F)c(Cl)c1`, the activity in assay [1] was -24.8%; in assay [3], -26.2%; in [4], -36.9%. Besides, the Potency in [2] is 15.2 µM (active). For the same molecule, the Potency result in assay [5], in assay [6], in assay [7], in assay [8] and in assay [9] was “inactive” each time.
Consider `C=C1C(=O)O[C@@H]2C3=C(C)CCC[C@]3(C)CC[C@@]12O`, for which the activity in [1] is -87.7%; in [3], -7.46%; in assay [4], -3.37%. Also, the activity change, negative = inhibition in assay [2] was -4.1%. For the same molecule, the Potency entry in assay [5], in assay [6], in [7], in assay [8] and in [9] was “inactive” each time.
For `CN(C)[C@@H]1CCc2[nH]c3ccc(NC(=O)c4ccc(F)cc4)cc3c2C1`, the activity in assay [1] was 0.841%; in [3] it was 0.33%; in assay [4] it was -1.89%. Further, the activity change, negative = inhibition in assay [2] was determined as 0%. Moreover, the Potency entry in assay [5], in assay [6], in [7], in [8] and in assay [9] was “inactive” in each case.
For the molecule `O=C(Cc1cccc(OC(F)(F)F)c1)Nc1ccc(CCCCc2nnc(NC(=O)Cc3ccccn3)s2)nn1`, the outcome in assay [11] was “inactive”. Also, the Potency result in assay [5] and in assay [6] was “inactive” throughout.

Values taken from PubChem BioAssay (NCATS).
